Fewer than 10 of roughly 1,200 compounds were called active.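 The calls were made as follows: active = inhibition reaching a set limit at one or more tested concentrations; inactive = inhibition under that limit at every dose.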 The list is a sample of the results. Measured potencies and affinities stand elsewhere.
Experiment: yeast RAM network inhibitors, dose response, S. cerevisiae (AID 1307);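 also: 0% = DMSO vehicle wells and 100% = 10 µM 1-NA-PP1 control; higher inhibition means more yeast growth since RAM block rescues cells from 5-FOA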
Settings: S. cerevisiae RAM network URA3 reporter, 5-FOA growth OD615, stronger effect = higher value, yeast express analog-sensitive mutant Cbk1 kinase; at 100 µM unless noted

Max inhibition, inactive:
O=C(CC12CC3CC(CC(C3)C1)C2)NC(=S)NCc1ccco1 5.22% [at 50 µM], Cc1ccc(Cl)cc1N1CCN(S(=O)(=O)c2ccc3[nH]c(=O)c(=O)[nH]c3c2)CC1 4.39%, O=C(CCCSc1nc2ccccc2[nH]1)Nc1nnc(-c2ccccc2)o1 1.46% [at 1.563 µM], Cc1cc(NC(=O)COC(=O)C(Nc2ccc(C(F)(F)F)cc2Cl)C(C)C)no1 (stereo not drawn) 3.28% [at 12.5 µM], Cc1ccccc1NC(=O)CCCSc1nc2ccccc2s1 1.4% [at 25 µM], O=C(OC(C(=O)Nc1cccc(C(F)(F)F)c1)c1ccccc1)C1CCCCC1 (stereo not drawn) 3.65% [at 50 µM], C=CCOc1c(Br)cc(CNc2ccc(NC(=O)C(C)C)c(OC)c2)cc1OCC 2.15% [at 3.125 µM], COc1ccccc1-n1c(COc2ccccc2-c2ccccc2)nnc1SCC(=O)c1c(N)n(C)c(=O)n(C)c1=O 11.9%, COc1ccc(Br)cc1C(=O)Nc1ccccc1-c1ccccc1 6.2% [at 50 µM], CCCC[C@@H]1C[C@H]1[C@@H](NC(=O)c1ccccc1)c1ccccc1C(F)(F)F 3.06%, CCOc1ccccc1NC(=O)C(OC(=O)c1cc(C)oc1C)c1ccccc1 (stereo not drawn) 4.82%, Cc1ccccc1Oc1ccc(-c2nc(N)nc(N)n2)cc1 3.9%, O=S(=O)(c1ccccc1F)N(Cc1ccco1)Cc1nnc(-c2ccccc2Br)o1 2.49% [at 1.563 µM], Cc1ccc(C)c(N2CCN(C(=O)c3ccc(Cn4c(=S)[nH]c5ccc(N6CCOCC6)cc5c4=O)cc3)CC2)c1 5.67%, CCOC(=O)C(C)Sc1nc2c(c(-c3cccs3)c1C#N)CCC2 (stereo not drawn) 3.89% [at 50 µM], Cc1ccc(OCc2nnc(SCC(=O)Nc3ccc4c(c3)OCCO4)n2Cc2ccco2)cc1 0.12% [at 0.782 µM], COC(=O)c1ccc(CSc2nc(-c3ccco3)cc(C(F)(F)F)n2)o1 5.27%, CCCCOc1nc2ccccc2nc1C(C#N)C(=O)NC1CCCCC1 (stereo not drawn) 4.45%, COc1ccc(-c2ccc(-c3noc(C4CCCCC4)n3)c(OC)n2)cc1 3.89% [at 50 µM], O=C(CSc1nc2ccccc2s1)CSc1nc2ccccc2s1 5.31%, O=C(Nc1ccccc1Cl)c1cccc(COc2cc(Cl)ccc2Cl)c1 2.59%, COc1ccc(Cc2nc(-c3ccc(-n4cccc4)cc3)no2)cc1OC 5.67%, CCCCOc1cccc(C(=O)NC(=S)Nc2cccc(C(F)(F)F)c2)c1 4.25%

From PubChem BioAssay AID1307 (SRMLSC, 2008)
